In assay [1] the target is Glycogen synthase kinase-3 beta (Homo sapiens) (UniProt P49841). The settings on record: at 1 µM.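 Also: reported values are mean percent inhibition of GSK3B.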
The target of assay [2] is Homeodomain-interacting protein kinase 1 (Homo sapiens) (UniProt Q86Z02). Conditions: at 0.1 µM.
Assay [3] shares this target. Conditions: at 1 µM.
The target of assay [4] is T1, Homeodomain-interacting protein kinase 4 (Homo sapiens) (UniProt Q8NE63).
T1 sequence (whole entry): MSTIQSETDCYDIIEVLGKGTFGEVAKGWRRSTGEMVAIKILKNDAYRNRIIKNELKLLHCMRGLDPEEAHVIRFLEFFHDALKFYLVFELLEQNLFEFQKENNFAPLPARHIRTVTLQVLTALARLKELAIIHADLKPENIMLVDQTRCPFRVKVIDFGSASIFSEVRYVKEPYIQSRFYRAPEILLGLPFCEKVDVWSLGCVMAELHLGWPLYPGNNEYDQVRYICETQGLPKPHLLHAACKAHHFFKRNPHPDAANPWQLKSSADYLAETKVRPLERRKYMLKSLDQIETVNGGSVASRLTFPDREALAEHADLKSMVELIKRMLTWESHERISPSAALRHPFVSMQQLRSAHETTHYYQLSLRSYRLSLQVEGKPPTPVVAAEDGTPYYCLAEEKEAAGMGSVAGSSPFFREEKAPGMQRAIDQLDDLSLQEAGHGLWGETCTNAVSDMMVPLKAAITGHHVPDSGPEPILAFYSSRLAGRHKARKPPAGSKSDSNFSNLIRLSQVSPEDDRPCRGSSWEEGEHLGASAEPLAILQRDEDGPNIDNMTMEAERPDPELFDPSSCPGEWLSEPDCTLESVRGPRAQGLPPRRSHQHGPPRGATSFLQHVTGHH
Conditions: at 0.1 µM.

In assay [5] the target is T1, Homeodomain-interacting protein kinase 4 (Homo sapiens). The settings on record: at 1 µM.
For assay [6], the target named is Mitogen-activated protein kinase 9 (Homo sapiens) (UniProt P45984). Conditions: at 0.1 µM.
Mitogen-activated protein kinase 9 (Homo sapiens), sequence (P45984 whole entry, looked up): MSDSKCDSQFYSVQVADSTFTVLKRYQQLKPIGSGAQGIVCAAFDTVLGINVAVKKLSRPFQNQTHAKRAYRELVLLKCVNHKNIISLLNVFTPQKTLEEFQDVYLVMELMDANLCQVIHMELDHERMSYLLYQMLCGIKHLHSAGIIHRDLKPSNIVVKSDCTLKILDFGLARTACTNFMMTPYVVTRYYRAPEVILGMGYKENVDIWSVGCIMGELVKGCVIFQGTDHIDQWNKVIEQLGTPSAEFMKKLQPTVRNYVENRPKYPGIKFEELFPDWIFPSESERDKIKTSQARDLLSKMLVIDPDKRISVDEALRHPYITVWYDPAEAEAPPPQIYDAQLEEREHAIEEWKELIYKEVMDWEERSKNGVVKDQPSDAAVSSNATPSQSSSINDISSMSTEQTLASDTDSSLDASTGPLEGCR
Assay [7] shares this target. Conditions: at 1 µM.
Assay [8] addresses Mitogen-activated protein kinase 1 (Homo sapiens) (UniProt P28482). Conditions: at 0.1 µM.
Assay [9] shares this target. Conditions: at 1 µM.
The target in assay [10] is Mitogen-activated protein kinase 3 (Homo sapiens) (UniProt P27361). Conditions: at 0.1 µM.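 Also: each value is a mean inhibition figure.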
Mitogen-activated protein kinase 3 (Homo sapiens), sequence (P27361 whole entry): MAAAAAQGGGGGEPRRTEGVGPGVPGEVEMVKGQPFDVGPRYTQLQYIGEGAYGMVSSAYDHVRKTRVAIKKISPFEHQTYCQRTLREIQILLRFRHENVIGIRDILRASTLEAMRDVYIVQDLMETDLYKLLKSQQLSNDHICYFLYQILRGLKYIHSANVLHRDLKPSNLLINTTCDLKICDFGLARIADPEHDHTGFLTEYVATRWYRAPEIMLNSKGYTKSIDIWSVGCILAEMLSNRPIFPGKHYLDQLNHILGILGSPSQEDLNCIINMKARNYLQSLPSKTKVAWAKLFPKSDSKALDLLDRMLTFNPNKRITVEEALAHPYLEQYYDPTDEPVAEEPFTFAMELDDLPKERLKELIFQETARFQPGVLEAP

Consider 16 compounds from ChEMBL document CHEMBL1961873, “Compounds: GSK PKIS; Assays: Nanosyn kinase panel” (2012).

Values joined by “and” are separate entries in the source; they are usually repeats but may differ in a detail not shown here. Equal values may be shown once.

Homeodomain-interacting protein kinase 1 (Homo sapiens), sequence (Q86Z02 whole entry, looked up): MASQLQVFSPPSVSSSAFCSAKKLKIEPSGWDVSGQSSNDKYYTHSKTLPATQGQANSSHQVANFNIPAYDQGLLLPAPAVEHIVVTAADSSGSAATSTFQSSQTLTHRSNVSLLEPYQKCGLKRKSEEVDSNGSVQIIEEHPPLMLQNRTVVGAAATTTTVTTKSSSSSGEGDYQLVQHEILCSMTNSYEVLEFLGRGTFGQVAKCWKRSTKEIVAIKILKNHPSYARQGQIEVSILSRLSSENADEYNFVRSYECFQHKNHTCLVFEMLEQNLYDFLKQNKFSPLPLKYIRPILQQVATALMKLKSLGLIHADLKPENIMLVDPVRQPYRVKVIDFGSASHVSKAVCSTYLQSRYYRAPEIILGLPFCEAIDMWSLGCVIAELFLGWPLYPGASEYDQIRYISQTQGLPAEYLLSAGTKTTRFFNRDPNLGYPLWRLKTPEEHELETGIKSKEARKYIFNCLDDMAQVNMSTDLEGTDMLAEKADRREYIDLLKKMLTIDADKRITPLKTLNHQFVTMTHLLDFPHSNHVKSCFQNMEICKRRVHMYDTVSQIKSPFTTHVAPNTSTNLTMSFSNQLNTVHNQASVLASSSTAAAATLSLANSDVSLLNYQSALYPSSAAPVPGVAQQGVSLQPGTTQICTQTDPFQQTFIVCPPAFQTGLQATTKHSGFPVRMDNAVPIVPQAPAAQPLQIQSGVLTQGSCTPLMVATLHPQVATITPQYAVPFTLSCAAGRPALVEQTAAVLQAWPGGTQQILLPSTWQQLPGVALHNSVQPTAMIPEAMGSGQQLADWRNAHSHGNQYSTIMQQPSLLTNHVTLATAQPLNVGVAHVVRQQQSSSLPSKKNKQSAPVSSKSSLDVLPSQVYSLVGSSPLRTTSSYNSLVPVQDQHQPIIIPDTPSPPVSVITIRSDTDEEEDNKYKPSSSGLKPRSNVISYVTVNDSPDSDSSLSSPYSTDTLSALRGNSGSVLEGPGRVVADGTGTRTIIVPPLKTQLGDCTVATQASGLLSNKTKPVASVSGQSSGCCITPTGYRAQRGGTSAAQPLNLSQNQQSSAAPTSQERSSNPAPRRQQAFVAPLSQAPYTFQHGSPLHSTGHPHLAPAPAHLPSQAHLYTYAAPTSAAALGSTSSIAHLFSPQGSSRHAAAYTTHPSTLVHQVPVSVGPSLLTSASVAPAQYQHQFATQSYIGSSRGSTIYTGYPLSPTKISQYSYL
Mitogen-activated protein kinase 1 (Homo sapiens), sequence (P28482 whole entry): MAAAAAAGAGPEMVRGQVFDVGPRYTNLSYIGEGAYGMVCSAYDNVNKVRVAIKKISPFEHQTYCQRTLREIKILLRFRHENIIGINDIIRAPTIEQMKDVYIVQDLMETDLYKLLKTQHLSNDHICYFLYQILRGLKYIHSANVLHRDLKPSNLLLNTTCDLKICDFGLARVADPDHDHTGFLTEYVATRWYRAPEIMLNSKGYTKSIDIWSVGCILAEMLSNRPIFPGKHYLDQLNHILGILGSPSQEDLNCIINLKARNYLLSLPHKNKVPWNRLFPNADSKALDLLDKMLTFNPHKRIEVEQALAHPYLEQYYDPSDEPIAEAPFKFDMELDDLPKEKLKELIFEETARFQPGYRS
Glycogen synthase kinase-3 beta (Homo sapiens), sequence (P49841 whole entry, looked up): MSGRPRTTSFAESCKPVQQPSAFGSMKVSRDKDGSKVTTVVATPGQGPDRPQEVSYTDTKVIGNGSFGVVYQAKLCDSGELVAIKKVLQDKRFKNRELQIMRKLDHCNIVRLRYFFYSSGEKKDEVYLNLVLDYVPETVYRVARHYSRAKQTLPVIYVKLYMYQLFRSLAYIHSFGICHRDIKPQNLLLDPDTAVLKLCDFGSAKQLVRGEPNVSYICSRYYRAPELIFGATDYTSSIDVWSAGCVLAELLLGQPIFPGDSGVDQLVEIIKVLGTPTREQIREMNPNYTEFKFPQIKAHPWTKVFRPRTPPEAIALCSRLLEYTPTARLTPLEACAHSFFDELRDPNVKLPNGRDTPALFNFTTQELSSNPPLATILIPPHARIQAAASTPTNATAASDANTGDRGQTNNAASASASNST

For the compound `NS(=O)(=O)c1ccc(N/N=C2\C(=O)Nc3ccc(C(=O)NCc4ccncc4)cc32)cc1`, the inhibition stood at 77.1% in assay [1]; 10.9% in assay [2]; 42.5% in assay [3]; 12.2% in [4]; 45.9% in assay [5]; 2.55% in [6]. The inhibition in assay [7] amounted to 8.96%; in [8], 14.9%; in assay [9] it was 55.3%; in assay [10] it was 5.64%.
In the case of `CS(=O)(=O)Nc1ccc(-c2ccc3c(NC(=O)C4CC4)n[nH]c3c2)cc1`, the inhibition was 5.37% in assay [1]; -0.91% in [2]; 5.67% in [3]; 0.27% in [4]; 5.43% in assay [5]; 2.01% in assay [6]. Also, the inhibition was determined as 3.22% in [7], 4.95% in [8], 1.75% in assay [9] and 2.3% in [10].
`O=C1Nc2ccccc2/C1=C1\CCc2cc(O)ccc21`: the inhibition in [1] is 7.64%; in assay [2] it was -1.14%; in assay [3], 7.57%; in assay [4], 0.76%; in assay [5], 10.8%; in assay [6], 5.71%. For the same compound, the inhibition stood at 9.88% in assay [7], 5.77% in assay [8], 6.56% in [9] and 5.82% in assay [10].
Take `CCS(=O)(=O)c1ccc(OC)c(Nc2ncc(-c3cccc(C(C)=O)c3)o2)c1`: the inhibition is 12.4% in assay [1]; 5.49% in [2]; 23% in [3]; 5.03% in assay [4]; 27.3% in assay [5]; -1.02% in [6]. Besides, the inhibition in assay [7] was 1.43%; in assay [8], 4.9%; in assay [9] it was 3.99%; in assay [10], 2.3%.
As for `Cc1nnc(-c2cccc(-c3ccc(C(=O)NCC4CC4)cc3)c2)o1`, the inhibition in assay [1] is 11.6%; in assay [2] it was 4.5%; in assay [3] it was 4.32%; in [4], 2.08%; in assay [5] it was -0.47%; in assay [6] it was 3.54%. Moreover, the inhibition in [7] was 6.68%; in assay [8] it was 2.73%; in assay [9], 5.62%; in assay [10], 5.36%.
Regarding `Nc1nccc(-c2c(-c3ccc(F)cc3)ncn2C2CCNCC2)n1`, the inhibition in assay [1] is 2.45% and 5.63%; in assay [2], -0.66% and 2.64%; in [3], 7.61% and 4.5%; in assay [4] it was 0.4% and 1.82%; in assay [5], 8.1% and 1.64%; in [8], -4.78%. Also, the inhibition in assay [9] is 0.6% and 1.9%; in [10], -1.7% and 0.12%.
`OCCCNc1nccc(-c2c(-c3ccc(F)cc3)nn3cc(C(F)(F)F)ccc23)n1`: the inhibition in [1] is 31.2%; in assay [2] it was -0.49%; in assay [3] it was 3.61%; in assay [4] it was 3.13%; in assay [5], 6.59%; in [6], 14.8%. In addition, the inhibition in [7] stood at 59.7%; in assay [8] it was 1.24%; in assay [9] it was 7.07%; in assay [10], 1.68%.
Take `CC(C)c1ccc(-c2cc(-c3c[nH]nc3-c3ccccn3)ccn2)cc1`: the inhibition in assay [1] was 3.51%; in assay [2], -2.26%; in assay [3] it was 0.99%; in [4], 0.13%; in assay [5], 3.76%; in assay [6], 0.51%. For the same compound, the inhibition in [7] is 2.5%; in assay [8], -0.73%; in assay [9] it was 2.22%; in [10] it was 0.86%.
For the compound `CS(=O)(=O)CCNCc1ccoc1-c1ccc2ncnc(Nc3ccc(OCc4ccccc4)cc3)c2c1`, the inhibition in [1] is 4.28%; in assay [2], -3.84%; in assay [3], 0.14%; in assay [4] it was 0.57%; in assay [5] it was 2.87%; in [6] it was 1.1%. The inhibition in assay [7] was 1.84%; in assay [8], 0.72%; in assay [9] it was 2.14%; in assay [10] it was 0.52%.
For `Cc1cc(O)cc(C)c1/C=C/c1cncc(C(N)=O)c1`, the inhibition was determined as 1.95% in assay [1]; 0.55% in [2]; 3.38% in [3]; 0.22% in assay [4]; 1.54% in [5]; 1.69% in assay [6]. Besides, the inhibition in assay [7] stood at 2.53%; in assay [8] it was 1.25%; in assay [9], 2.53%; in [10], 0.31%.
On to `CS(=O)(=O)CCNCc1ccc(-c2ccc3ncnc(Nc4ccc(OCc5cccc(C(F)(F)F)c5)cc4)c3c2)o1`, for which the inhibition in assay [1] was 3.05%; in assay [2] it was -0.56%; in [3], 2.78%; in assay [4], 0.9%; in [5] it was 7.06%; in assay [6], 3.75%. Moreover, the inhibition in assay [7] came out at 7.64%; in assay [8] it was 5.63%; in [9] it was 5.84%; in assay [10], 4.22%.
Take `COC(=O)Nc1nc2ccc(Oc3ccc(NC(=O)Nc4cc(C(F)(F)F)ccc4F)cc3)cc2s1`: the inhibition is 5.68% in assay [1]; -1.19% in [2]; 0.81% in [3]; 6.92% in assay [4]; 33.5% in [5]; -0.14% in assay [6]. The inhibition in assay [7] was 3.25%; in assay [8], -1.09%; in assay [9], 0.7%; in assay [10], 0.14%.
As to `COc1cc2c(cc1Nc1nc(Nc3cccc(F)c3C(N)=O)c3cc[nH]c3n1)N(C(=O)CN1CCN(C(C)C)CC1)CC2`, the inhibition in assay [1] is 3.89%; in assay [2], 0.07%; in assay [3], 21.8%; in assay [4], 3.33%; in [5], 15.4%; in [6] it was 3.04%. In addition, the inhibition in assay [7] was 18.2%; in assay [8], 2.66%; in assay [9] it was 7.45%; in assay [10], 2.64%.
Turning to `NS(=O)(=O)c1cccc(N/C=C2\C(=O)Nc3ccccc32)c1`, the inhibition is 19.7% in assay [1]; -0.03% in [2]; 2.88% in assay [3]; 0.43% in assay [4]; 4.51% in [5]; 7.2% in assay [6]. In addition, the inhibition in [7] amounted to 10.9%; in assay [8], 2.99%; in assay [9] it was 4.54%; in assay [10], 1.72%.
As for `Fc1cccc(COc2ccc(Nc3ncncc3C#Cc3ccccc3)cc2Cl)c1`, the inhibition was 6.26% in assay [1]; 3.88% in [2]; 4.2% in [3]; 1.31% in [4]; 1.7% in [5]; 2.97% in assay [6]. Also, the inhibition in assay [7] is 7.96%; in [8], 5.17%; in [9], 4.95%; in assay [10], 4.94%.
As to `CNC(=O)c1cncc(/C=C/c2ccccc2C)c1`, the inhibition is 10.8% in assay [1]; 2.37% in [2]; 3.05% in assay [3]; 3.2% in assay [4]; 3.78% in assay [5]; 3.59% in assay [6]. In addition, the inhibition in assay [7] was determined as 5.08%; in assay [8], 7.05%; in assay [9], 5.85%; in assay [10], 4.41%.

For orientation: inhibition means the drop in the measured response relative to a control, in per cent.
